Shown are actives, neighbours in structure and some others; about 5.9% of the full set was active somewhere.
FBPA coupling cs = qHTS Assay for Inhibitors of Fructose-1,6-bisphosphate Aldolase from Giardia Lamblia: Coupling assay counterscreen. activity change, negative = inhibition, % at 58.2 µM, hits read low. coupling enzyme system counterscreen, AmpLite Red fluorescence. 290,000 compounds, 0.67% hits; in the data active = activity change below about -30%
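Coupling enzymes only (glyceraldehyde-3-phosphate) + compound, at 57.5 uM final, 10 min RT; add substrate/coupling/AmpLite Red mix, 20 min RT; fluorescence ex 525/em 598 nm. Actives flag coupling-system interference.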
TrxR1 substrate = qHTS Assay for Substrates of Mammalian Selenoprotein Thioredoxin Reductase 1 (TrxR1): qHTS | Potency, µM (titrated, usually from 114 µM), for inactives: at the highest dose activity change, negative = substrate turnover | Thioredoxin reductase 1, cytoplasmic (Rattus norvegicus), O89049 | 390,000 compounds, 0.01% hits | purified TrxR1 substrate turnover, NADPH consumption readout; note: potency is the fitted concentration of half-maximal effect; nearly all actives have a fitted effect of over 50% in size
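Rat TrxR1, dispensed at 90 nM, was prereduced with 400 uM NADPH (final) for 5 min at ~22 deg C, then incubated with compound 15 min before 400 uM selenite. A first-read NADPH fluorescence drop versus no-compound background flagged substrates.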
VP16 counter = VP16 counterscreen qHTS for inhibitors of ROR gamma transcriptional activity. Drosophila S2 Gal4-VP16 UAS-luciferase, luminescence, 20 h. Potency, µM (doses to about 53.6 µM), inactives show at the top dose activity, negative = inhibition, most hits filed as inhibitors. 310,000 compounds, 3.5% hits. AID 2546, 2010;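 note: Gal4-VP16 expression switched on by copper sulfate through the metallothionein promoter; potency is the fitted concentration of half-maximal effect; nearly all actives have a fitted effect of over 50% in size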
TrxR1 inh = qHTS Assay for Inhibitors of Mammalian Selenoprotein Thioredoxin Reductase 1 (TrxR1): qHTS. Thioredoxin reductase 1, cytoplasmic (Rattus norvegicus), O89049. recombinant rTrxR1, NADPH fluorescence consumption, selenite substrate. Potency, µM (doses to about 114 µM), for inactives: at the highest dose activity change, negative = inhibition, most hits filed as inhibitors. 390,000 compounds, 1% hits. AID 588453, 2011; note: potency is the fitted concentration of half-maximal effect; nearly all actives have a fitted effect of over 65% in size
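Rat TrxR1 (90 nM in the dispensed reagent) was pre-reduced with 400 uM NADPH for 5 min at room temperature, then incubated with compound for 15 min. After 400 uM selenite was added, NADPH fluorescence (Ex 340/Em 450 nm) was followed for 8 min.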
RORg inh = qHTS for inhibitors of ROR gamma transcriptional activity; Potency, µM (top dose mostly 53.6 µM), for inactives: at the top dose activity change, negative = inhibition, actives largely listed as inhibitors; Drosophila S2 Gal4-RORgamma UAS-luciferase reporter, 20 h; Nuclear receptor ROR-gamma (Mus musculus), P51450; 310,000 compounds, 5.4% hits; note: potency is the fitted concentration of half-maximal effect; nearly all actives have a fitted effect of over 60% in size
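Stably transfected Drosophila Schneider cells are the test system, with ROR gamma fused to Gal4 and luciferase under UAS control; luminescence is read after 20 hr of 700 uM copper sulfate induction at ambient temperature.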
GALK inh = qHTS Assay for Inhibitors of Human Galactokinase (GALK); Purified GALK, Kinase-Glo residual ATP luminescence; Potency, µM (highest dose often 57.5 µM), without a hit: at the top dose activity change, negative = inhibition, actives largely listed as inhibitors; 270,000 compounds, 0.007% hits; AID 1868, 2009; note: potency is the fitted concentration of half-maximal effect
Target sequence (P51570 whole entry, looked up): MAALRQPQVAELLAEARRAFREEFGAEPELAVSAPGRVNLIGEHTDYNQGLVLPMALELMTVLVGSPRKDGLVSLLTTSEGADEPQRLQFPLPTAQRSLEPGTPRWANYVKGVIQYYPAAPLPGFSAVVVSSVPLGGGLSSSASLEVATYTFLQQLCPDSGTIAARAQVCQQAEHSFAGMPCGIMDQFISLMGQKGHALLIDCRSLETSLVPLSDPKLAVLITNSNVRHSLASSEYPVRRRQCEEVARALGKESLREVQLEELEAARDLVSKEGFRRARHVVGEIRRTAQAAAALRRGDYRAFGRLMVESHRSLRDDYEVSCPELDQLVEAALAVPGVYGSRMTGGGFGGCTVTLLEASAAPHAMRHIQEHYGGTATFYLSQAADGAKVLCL
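5 nM enzyme, 35 uM ATP, 100 uM galactose, 20 mM HEPES pH8.0, 5 mM MgCl2; 1 h RT; residual ATP by Kinase-Glo Plus luminescence, qHTS format.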
An asterisk follows results filed as active; [ ] = another dose, or the depositor's remark. Unless noted, calls come from the whole dose curve; as a rule, active = well fitted curve in the direction sought with a large enough effect; inconclusive = small, poorly fitted or top-dose-only effect, or another doubt; inactive = no such curve, though single readings can be large; an effect the other way counts as inactive or inconclusive. % is set by controls: 0 for no effect and ±100 for the full control effect.

What do the screens show for `O=C(NCc1cc([N+](=O)[O-])ccc1O)c1cccnc1Sc1ccc(Cl)cc1`?
TrxR1 substrate: -13.2%; VP16 counter: -11.2%; TrxR1 inh: 1.4%; RORg inh: -1.7%; GALK inh: -1.9%

What do the screens show for `CCCCNC(=S)NNC(=O)c1ccc(Br)o1`?
FBPA coupling cs: 2.8; TrxR1 substrate: -4.2%; VP16 counter: -25.4%; TrxR1 inh: 3.8%; RORg inh: 0.794µM*

How did O=C(CCc1ccccc1)N/N=C/c1cc(Br)ccc1O do in these assays?
FBPA coupling cs: 2.4; TrxR1 substrate: -2.8%; VP16 counter: -13.4%; TrxR1 inh: 1.3%; RORg inh: 2.4%; GALK inh: -0.4%

Results for COc1ccccc1OCC(=O)NNc1c2ccccc2nc2ccccc12 ?
FBPA coupling cs: 0.9; TrxR1 substrate: -1.0%; VP16 counter: 0.794µM*; TrxR1 inh: 7.2%; RORg inh: 1.58µM*; GALK inh: 0.0%

How did Cc1ccc(-c2nc3cccnc3s2)cc1NC(=O)C1c2ccccc2Oc2ccccc21 do in these assays?
FBPA coupling cs: 2.9; TrxR1 substrate: 7.1%[57.1 µM]; VP16 counter: 11.2µM*; TrxR1 inh: 8.4%[57.1 µM]; RORg inh: 12.6µM*

Results for COc1cccc(NS(=O)(=O)c2ccc(S(=O)(=O)N3CCCC3)cc2)c1 ?
TrxR1 substrate: 9.6%; TrxR1 inh: 35.6%

What do the screens show for `c1ccc2c(c1)Nc1cc3ccccc3cc1S2`?
FBPA coupling cs: -13.2; TrxR1 substrate: 5.0%[11.4 µM]; VP16 counter: 6.7%; TrxR1 inh: 15.5%[11.4 µM]; RORg inh: 1.4%

How did Cc1ccc2oc(-c3ccccc3)c(C(=O)O)c(=O)c2c1 do in these assays?
FBPA coupling cs: -1.7; TrxR1 substrate: 2.5%; VP16 counter: 11.2µM*; TrxR1 inh: 9.5%; RORg inh: 7.08µM*; GALK inh: 1.9%

How did Nc1ccc2nc(-c3ccc(Cl)cc3)[nH]c2c1 do in these assays?
FBPA coupling cs: -6.0; TrxR1 substrate: 229.2%; VP16 counter: inconclusive; TrxR1 inh: 27.7%; RORg inh: inconclusive; GALK inh: 1.6%

How did O=c1c2cc(Cl)ccc2[nH]c(=S)n1Cc1cccs1 do in these assays?
FBPA coupling cs: 4.8; TrxR1 substrate: 5.0%[57.1 µM]; VP16 counter: 4.47µM*; TrxR1 inh: -1.7%[57.1 µM]; RORg inh: 2µM*; GALK inh: 0.3%

What do the screens show for `C/C=C1\COC(C(=O)NCc2cccc(OC)c2OC)(C(F)(F)F)C=C1C=C(C)C` (stereo not drawn)?
FBPA coupling cs: 2.8; TrxR1 substrate: -6.1%; VP16 counter: -2.4%; TrxR1 inh: -17.9%; RORg inh: 16.4%

What do the screens show for `CCCCC1(Cc2cccc([N+](=O)[O-])c2)C(=O)N(c2ccccc2)N(c2ccccc2)C1=O`?
FBPA coupling cs: -0.9; TrxR1 substrate: -0.1%; VP16 counter: inconclusive; TrxR1 inh: 13.9%; RORg inh: 17.8µM*; GALK inh: 2.0%

How did O=[N+]([O-])c1ccc2c(c1)C(O)n1nc(-c3ccc(Cl)cc3Cl)nc1S2 (stereo not drawn) do in these assays?
FBPA coupling cs: -0.3; TrxR1 substrate: -19.2%[57.1 µM]; VP16 counter: inconclusive; TrxR1 inh: 16.3%[57.1 µM]; RORg inh: 11.2µM*; GALK inh: 0.1%

Results for NC(=O)Cc1ccc(Nc2nnc(-c3ccccc3)c3ccccc23)cc1 ?
FBPA coupling cs: 0.2; TrxR1 substrate: -7.0%; VP16 counter: 22.4µM*; TrxR1 inh: -10.1%; RORg inh: inconclusive; GALK inh: -1.7%

How did Brc1ccc(/C=N/Nc2ccccn2)cc1 do in these assays?
FBPA coupling cs: -5.4; TrxR1 substrate: 4.7%; VP16 counter: -23.4%; TrxR1 inh: 23.2%; RORg inh: inconclusive; GALK inh: 0.4%

What do the screens show for `O=C(Nc1nc2ccc(S(=O)(=O)N3CCCCC3)cc2s1)c1ccncc1`?
FBPA coupling cs: 4.2; TrxR1 substrate: -8.3%; VP16 counter: 12.1%; TrxR1 inh: -10.5%; RORg inh: 4.4%; GALK inh: 0.6%

How did C=CCn1c(O)c(N=NC(=O)OC(C)(C)C)c2ccccc21 do in these assays?
FBPA coupling cs: 0.2; TrxR1 substrate: -1.1%; VP16 counter: 21.2%; TrxR1 inh: -4.8%; RORg inh: 18.0%; GALK inh: -0.1%

What do the screens show for `Cc1ccc(C2CC2c2n[nH]c(=S)n2-c2ccc(C)cc2)cc1` (stereo not drawn)?
FBPA coupling cs: 2.4; TrxR1 substrate: -12.0%; VP16 counter: 5.62µM*; TrxR1 inh: -12.8%; RORg inh: 3.16µM*; GALK inh: -2.0%

Results for CCOc1ccc(-c2cn(-c3ccccc3OC)c(=S)[nH]2)cc1 ?
FBPA coupling cs: 0.3; TrxR1 substrate: -2.7%[57.1 µM]; VP16 counter: 8.91µM*; TrxR1 inh: -28.1%; RORg inh: 3.55µM*

What do the screens show for `COC(=O)c1nc(NC(=O)c2cc(OC)c(OC)c(OC)c2)n[nH]1`?
FBPA coupling cs: 3.0; TrxR1 substrate: 2.6%; VP16 counter: 3.7%; TrxR1 inh: 39.8µM*; RORg inh: -10.4%; GALK inh: -0.4%

Results for O=c1c2ccccc2nc(-c2ccc([N+](=O)[O-])cc2)n1O ?
FBPA coupling cs: -8.1; TrxR1 substrate: 4.1%[57.1 µM]; VP16 counter: 3.98µM*; TrxR1 inh: 12.7%[57.1 µM]; RORg inh: 4.4%; GALK inh: 0.8%

Results for O=C(NCc1ccc(Cl)cc1)c1ccc(Cn2c(=O)c3cccn3c3cccnc32)cc1 ?
TrxR1 substrate: -1.3%; TrxR1 inh: 5.9%

Results for CC(C)N1CCc2c(sc(NC(=O)c3ccc(S(=O)(=O)N4CCCCC4C)cc3)c2C(N)=O)C1 (stereo not drawn) ?
TrxR1 substrate: -0.6%; VP16 counter: 14.1µM*; TrxR1 inh: 3.1%; RORg inh: inconclusive; GALK inh: 5.3%

How did C=CCOc1c(Br)cc(/C=N/n2c(CC)n[nH]c2=S)cc1Br do in these assays?
FBPA coupling cs: -2.5; TrxR1 substrate: -0.6%; VP16 counter: 7.94µM*; TrxR1 inh: -13.1%; RORg inh: 7.94µM*; GALK inh: 0.7%

What do the screens show for `O=[N+]([O-])c1ccc(O)c(C=Nc2ccc3oc(Cc4ccc(Cl)cc4)nc3c2)c1`?
FBPA coupling cs: -35.3*; VP16 counter: -17.5%; RORg inh: -29.2%; GALK inh: 2.8%

How did CCCCC(=O)N(c1ccc(C)c(C)c1)C1C=CS(=O)(=O)C1 (stereo not drawn) do in these assays?
FBPA coupling cs: 8.0; TrxR1 substrate: 6.8%; VP16 counter: -6.6%; TrxR1 inh: 24.8%; RORg inh: 6.3%

Compound activity: PubChem, National Center for Advancing Translational Sciences (NCATS)
